gsp agonist – agonists of gsp mutant (McCune-Albright syndrome). gsp mutant cells, cAMP HTRF, 30 min. Potency, µM (highest dose often 76.9 µM), most hits filed as activators. hit rate 0.13% among 340,000. AID 624287; active = well fitted activation curve with a large enough effect; inconclusive = small, poorly fitted or top-dose-only effect, or another doubt; inactive = no such curve, though single readings can be large or run the other way; cell line not stated here;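 note: phosphodiesterase inhibitor Ro 20-1724 added with compounds to block cAMP breakdown; nearly all actives have a fitted effect of over 60% in size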
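Cells in DMEM/10% FBS with G418 were pretreated with compounds in DMSO plus […] (300 uM stock) for 30 min at 37C. cAMP was measured by HTRF (cAMP-d2 plus anti-cAMP antibody-K) after 30 min at room temperature.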
Rango complex inh – Rango-importin beta binding inhibition. Q14974. Rango CFP/YFP FRET sensor + importin beta, 45 min. Potency, µM (series often up to 92.2 µM). hit rate 0.031% among 340,000. AID 540263; note: nearly all actives have a fitted effect of over 15% in size
Target sequence (Q14974 whole entry, looked up): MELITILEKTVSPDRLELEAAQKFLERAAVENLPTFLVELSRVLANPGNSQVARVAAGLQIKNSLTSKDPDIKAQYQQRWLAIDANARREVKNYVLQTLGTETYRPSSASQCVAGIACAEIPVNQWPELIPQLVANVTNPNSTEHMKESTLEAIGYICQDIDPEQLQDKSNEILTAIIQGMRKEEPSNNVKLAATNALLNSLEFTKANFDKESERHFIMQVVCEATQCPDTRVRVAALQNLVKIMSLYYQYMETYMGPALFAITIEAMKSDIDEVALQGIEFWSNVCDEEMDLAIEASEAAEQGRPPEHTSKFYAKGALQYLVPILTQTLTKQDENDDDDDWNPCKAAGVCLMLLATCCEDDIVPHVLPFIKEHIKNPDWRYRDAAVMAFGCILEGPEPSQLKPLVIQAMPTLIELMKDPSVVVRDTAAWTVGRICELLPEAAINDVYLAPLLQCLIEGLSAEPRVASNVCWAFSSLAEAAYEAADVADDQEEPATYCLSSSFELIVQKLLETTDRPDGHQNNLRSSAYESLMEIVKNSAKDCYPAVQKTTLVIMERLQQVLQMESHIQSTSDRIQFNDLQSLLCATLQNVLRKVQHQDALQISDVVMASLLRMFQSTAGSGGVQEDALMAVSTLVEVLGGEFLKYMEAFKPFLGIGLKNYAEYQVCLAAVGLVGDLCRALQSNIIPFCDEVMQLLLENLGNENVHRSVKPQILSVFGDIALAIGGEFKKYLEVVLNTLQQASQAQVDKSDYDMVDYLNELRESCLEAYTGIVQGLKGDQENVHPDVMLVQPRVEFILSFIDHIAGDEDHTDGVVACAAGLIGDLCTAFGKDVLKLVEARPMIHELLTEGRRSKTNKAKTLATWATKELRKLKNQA
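Inhibition scored from the CFP 486 nm/YFP 530 nm FRET ratio 45 min after adding 0.125 microM importin beta to 50 nM Rango biosensor preincubated 5 min with compound (room temperature, PBS with DTT, Tween-20, BSA). No-importin wells as positive control.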
Rango dissoc inh – prevents RanGTP from dissociating the Rango-importin beta complex; O95149+P62826; Biochemical FRET Rango-importin beta, RanGTP-induced dissociation; Potency, µM (series often up to 46.1 µM); hit rate 0.071% among 340,000; note: nearly all actives have a fitted effect of over 45% in size
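Compounds preincubate 5 min with complex of recombinant Rango and importin beta in PBS with 1 mM DTT. Ran (0.6 uM) loaded with 2 mM GTP plus 0.2 uM RCC1 starts dissociation; FRET is recorded 45 min later.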
gsp antag – antagonizes gsp, the McCune-Albright syndrome mutation; gsp-mutant cells, cAMP HTRF, 30 min; hit rate 0.4% among 340,000; AID 624288; Potency, µM (titrated, usually from 76.9 µM), usual class: inhibitors; calls by dose curve; cell line not stated here;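 note: intracellular cAMP measured with PDE inhibitor Ro 20-1724 present during compound exposure; nearly all actives have a fitted effect of over 65% in size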
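G418-selected cells were plated in DMEM/10% FBS for 16-24 h at 37C, then treated with compounds plus the PDE inhibitor […] (300 uM solution added) for 30 min at 37C. Intracellular cAMP was measured by HTRF after 30 min lysis at room temperature.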
Large screens that a line does not name were inactive; [ ] = dose if it differs, or a comment. The list is not random: actives were taken first. Their share in the collection is about 0.66%. Unless noted, calls come from the whole dose curve.

COc1cc2c(cc1OC)C1(Nc3c-2c(C)nn3-c2ccccc2)C(=O)Nc2ccccc21 (stereo not drawn)	Rango complex inh inconclusive
Nc1c(Cl)cc(N=Nc2ccccc2)cc1Cl	none
S=c1[nH]c2ccccc2n2cccc12	gsp agonist 22µM, Rango dissoc inh inconclusive
CCn1c(=S)[nH]c2nc3c(cc2c1=O)CCCC3	gsp agonist 8.9µM
Cc1ccc2cc(C(c3nnnn3Cc3ccccc3)N3CCc4ccccc43)c(=O)[nH]c2c1 (stereo not drawn)	Rango complex inh inconclusive, Rango dissoc inh 23µM
Cc1ccc(S(=O)(=O)N2C[C@H]3n4c(=O)ccc(=O)n4C[C@H](OC(=O)NCC4CCCCC4)[C@@]3(O)C2)cc1	none (no result: Rango complex inh, Rango dissoc inh, gsp antag)
Cc1ccc(Cc2c(-c3ccc(C#N)cc3)nc3ccc(Br)cn23)cc1	none (no result: Rango complex inh, Rango dissoc inh, gsp antag)
CCCCCCSc1cc(-c2nc3ccc(C)cn3c2NCCCC)ccc1OC	Rango complex inh inconclusive (no result: gsp agonist)
O=C(c1sc2ccccc2c1Cl)N(Cc1ccco1)C1CCS(=O)(=O)C1 (stereo not drawn)	Rango complex inh inconclusive, Rango dissoc inh 18µM
O=C(Nc1nnc(S(=O)(=O)N2CCCC2)s1)c1cccc([N+](=O)[O-])c1	gsp agonist inconclusive, gsp antag 50µM
C[C@@H]1CN([C@@H](C)CO)C(=O)CCCn2nncc2CO[C@H]1CN(C)C(=O)c1ccc(N2CCN(C)CC2)cc1	none (no result: Rango complex inh, Rango dissoc inh, gsp antag)
CCCCNc1c(-c2ccc(SC3CCCCC3)c(OC)c2)nc2ccc(C)cn12	Rango complex inh inconclusive, Rango dissoc inh 7.3µM (no result: gsp agonist)
COc1ccc(C2c3ccsc3CCN2C(=O)NC(C)(C)C)cc1 (stereo not drawn)	gsp antag 32µM
Cc1ccc2nc(-c3cccc(SC4CCCCC4)c3)c(NCc3ccccc3)n2c1	Rango complex inh inconclusive, Rango dissoc inh inconclusive, gsp antag inconclusive
COc1ccc(-c2nc3ccc(C)cn3c2NCc2ccccc2)cc1SC1CCCCC1	Rango complex inh inconclusive, Rango dissoc inh inconclusive, gsp antag 35µM (no result: gsp agonist)
O=c1c2cc3c(nc2[nH]c(=S)n1-c1ccccc1)CCCC3	gsp agonist inconclusive
NC(=O)C1CCN(C(=O)c2ccc(NS(=O)(=O)/C=C/c3ccccc3)cc2)CC1	none (no result: Rango complex inh, Rango dissoc inh, gsp antag)
O=C(/C=C1\NC2(CCCC2)Cc2ccccc21)N1CCOCC1	none
COc1ccc(-c2[nH]ncc2Oc2ccccc2OC)c(O)c1	gsp antag 13µM
CN(C(=S)Nc1ccc(SC(F)F)cc1)C(c1ccccc1)c1ccccc1	gsp antag 6.3µM
CCCCNc1c(-c2ccc(OC)c(SC3CCCCC3)c2)nc2ccc(C)cn12	gsp agonist inconclusive, Rango complex inh inconclusive, Rango dissoc inh inconclusive, gsp antag 32µM
CCn1cc(/C=C(\NC(=O)c2ccccc2F)C(=O)N2CCN(C)CC2)c2ccccc21	none (no result: Rango complex inh, Rango dissoc inh, gsp antag)
Cc1ccc2nc(-c3ccc(NS(C)(=O)=O)cc3)cc(-c3ccccc3)c2c1	Rango complex inh inconclusive, Rango dissoc inh 8.9µM
COc1cc(C(=O)NC2CC(C)CC(C)(C)C2)cc(OC)c1OC (stereo not drawn)	none (no result: Rango complex inh, Rango dissoc inh, gsp antag)
Cc1ccc(C(=O)O)cc1N1C(=O)c2cccc3c([N+](=O)[O-])ccc(c23)C1=O	Rango complex inh inconclusive, Rango dissoc inh inconclusive
Cc1cc(=O)n2nc(N3CCCC3C(=O)Nc3ccccc3C)sc2n1 (stereo not drawn)	gsp agonist 13µM, Rango complex inh inconclusive
FC(F)Sc1ccc(NC(=S)NC(c2ccccc2)c2ccccc2)cc1	none
CCCn1nc([N+](=O)[O-])c(C(C#N)c2nc3ccccc3s2)c(Cl)c1=O (stereo not drawn)	gsp antag 32µM
COc1ccc(S(=O)(=O)N2CCC3CC2c2cc(N4CCOCC4)ccc23)cc1 (stereo not drawn)	none (no result: gsp agonist)
C/C(=N\NC(=O)c1ccc(-c2ccccc2)cc1)C1C(=O)c2ccccc2C1=O	gsp antag 28µM
CCN(c1ccc(OC)cc1)S(=O)(=O)N1CCCC(C(=O)NCc2ccc(OC(C)C)cc2)C1 (stereo not drawn)	none (no result: Rango complex inh, Rango dissoc inh, gsp antag)
CC1CCN(S(=O)(=O)c2nnc(NC(=O)c3cccc([N+](=O)[O-])c3)s2)CC1	gsp antag inconclusive
O=C(c1sc2ccccc2c1Cl)N(Cc1ccccc1)C1CCS(=O)(=O)C1 (stereo not drawn)	gsp antag inconclusive
CCCc1cc(=O)oc2cc(OC(=O)CN3C(=O)NC4(CCCC4)C3=O)ccc12	Rango complex inh inconclusive, Rango dissoc inh 12µM
Cc1noc(C)c1COc1ccccc1C(=O)N1CCN(S(=O)(=O)c2ccc(C(C)C)cc2)CC1	none (no result: Rango complex inh, Rango dissoc inh, gsp antag)
Cn1c(=O)c2[nH]c(COc3ccccc3)nc2n(C)c1=O	gsp agonist 3.2µM
N#Cc1ccc(-c2nc3ccc(Br)cn3c2Cc2ccccc2)cc1	gsp agonist 32µM (no result: Rango complex inh, Rango dissoc inh, gsp antag)
CC(=O)Oc1cccc(N2C(=O)c3cccc4c([N+](=O)[O-])ccc(c34)C2=O)c1	Rango complex inh inconclusive, Rango dissoc inh 1.8µM[inhibitor]
O=C(CCCCC(=O)NN=Cc1ccc2c(c1)CCC2)NN=Cc1ccc2c(c1)CCC2	none (no result: Rango complex inh, Rango dissoc inh, gsp antag)
Cc1ccc2[nH]c(=O)c(C(c3nnnn3Cc3ccccc3)N3CCc4ccccc43)cc2c1 (stereo not drawn)	Rango complex inh inconclusive, Rango dissoc inh inconclusive
CCN(CC)C(=O)C1=C(C)N(Cc2ccc(F)cc2)C(=O)C(CC(=O)NCCCN(C)C)C1 (stereo not drawn)	none (no result: Rango complex inh, Rango dissoc inh, gsp antag)
Cc1cccc(CN2C(=O)N/C(=C/c3cc(C)n(-c4ccccn4)c3C)C2=O)c1	Rango complex inh inconclusive, Rango dissoc inh 5.2µM
COc1ccc(NC(=O)c2cc(-c3ccccc3)nc3c2cnn3C(C)C)cc1	gsp antag 28µM
CN(CC(=O)Nc1ccc(Cl)cc1)C(=O)CN1C(=O)C2CCCCC2C1=O (stereo not drawn)	none (no result: Rango complex inh, Rango dissoc inh, gsp antag)
CC1(C)Cc2c(ccc3ccccc23)/C(=C/C(=O)N2CCCCC2)N1	Rango complex inh inconclusive, Rango dissoc inh inconclusive, gsp antag 35µM
COc1ccc(CNC(C)C(=O)Nc2ccc3ccccc3c2)cc1OC (stereo not drawn)	gsp antag 11µM
CC(C)NC(=O)Nc1ccc2c(c1)C(=O)N([C@@H](C)CO)C[C@H](C)[C@H](CN(C)S(=O)(=O)c1ccccc1)OCCCC[C@H](C)O2	none (no result: Rango complex inh, Rango dissoc inh, gsp antag)
C/C(=N\NC(=O)c1ccc(Br)cc1)C1C(=O)c2ccccc2C1=O	gsp antag inconclusive
CCn1nc([N+](=O)[O-])c(C(C#N)c2nc3ccccc3n2C)c(Cl)c1=O (stereo not drawn)	none
CC(C)n1ncc2c(C(=O)N3CCN(c4ccccc4)CC3)cc(-c3ccccc3)nc21	none
Cc1cccc(C(C)C)c1NC(=O)COC(=O)CCC(=O)N(CC(C)C)c1c(N)n(CC(C)C)c(=O)[nH]c1=O	none (no result: Rango complex inh, Rango dissoc inh, gsp antag)
O=S1(=O)CCN(C2CC2)CC1	none (no result: Rango complex inh, Rango dissoc inh, gsp antag)
Nc1ccn(C2OC(CCl)C(O)C2O)c(=O)n1 (stereo not drawn)	none (no result: Rango complex inh, Rango dissoc inh, gsp antag)
CCc1nn(-c2ccccc2)c2c1-c1cc(OC)c(OC)cc1C1(N2)C(=O)Nc2ccccc21 (stereo not drawn)	Rango complex inh inconclusive, Rango dissoc inh 16µM
COc1ccc(Oc2cn[nH]c2-c2ccc(O)cc2O)cc1	none
